From PMC4336329 (PLoS ONE, 2015)
Among all 310,000 compounds or so, about 14,000 (4.5%) showed an effect of 50% or more. The effect is printed as a negative number. The sample holds strong results, similar compounds and a random draw of the others, so the mix is not that of the screen.

These molecules were tested against human ether-à-go-go-related gene (hERG) potassium channel (human, UniProt Q12809) (assay: primary screen, population patch clamp on CHO cells stably expressing hERG; higher = less effect of the substance).
Sequence of human ether-à-go-go-related gene (hERG) potassium channel (Q12809 whole entry, looked up): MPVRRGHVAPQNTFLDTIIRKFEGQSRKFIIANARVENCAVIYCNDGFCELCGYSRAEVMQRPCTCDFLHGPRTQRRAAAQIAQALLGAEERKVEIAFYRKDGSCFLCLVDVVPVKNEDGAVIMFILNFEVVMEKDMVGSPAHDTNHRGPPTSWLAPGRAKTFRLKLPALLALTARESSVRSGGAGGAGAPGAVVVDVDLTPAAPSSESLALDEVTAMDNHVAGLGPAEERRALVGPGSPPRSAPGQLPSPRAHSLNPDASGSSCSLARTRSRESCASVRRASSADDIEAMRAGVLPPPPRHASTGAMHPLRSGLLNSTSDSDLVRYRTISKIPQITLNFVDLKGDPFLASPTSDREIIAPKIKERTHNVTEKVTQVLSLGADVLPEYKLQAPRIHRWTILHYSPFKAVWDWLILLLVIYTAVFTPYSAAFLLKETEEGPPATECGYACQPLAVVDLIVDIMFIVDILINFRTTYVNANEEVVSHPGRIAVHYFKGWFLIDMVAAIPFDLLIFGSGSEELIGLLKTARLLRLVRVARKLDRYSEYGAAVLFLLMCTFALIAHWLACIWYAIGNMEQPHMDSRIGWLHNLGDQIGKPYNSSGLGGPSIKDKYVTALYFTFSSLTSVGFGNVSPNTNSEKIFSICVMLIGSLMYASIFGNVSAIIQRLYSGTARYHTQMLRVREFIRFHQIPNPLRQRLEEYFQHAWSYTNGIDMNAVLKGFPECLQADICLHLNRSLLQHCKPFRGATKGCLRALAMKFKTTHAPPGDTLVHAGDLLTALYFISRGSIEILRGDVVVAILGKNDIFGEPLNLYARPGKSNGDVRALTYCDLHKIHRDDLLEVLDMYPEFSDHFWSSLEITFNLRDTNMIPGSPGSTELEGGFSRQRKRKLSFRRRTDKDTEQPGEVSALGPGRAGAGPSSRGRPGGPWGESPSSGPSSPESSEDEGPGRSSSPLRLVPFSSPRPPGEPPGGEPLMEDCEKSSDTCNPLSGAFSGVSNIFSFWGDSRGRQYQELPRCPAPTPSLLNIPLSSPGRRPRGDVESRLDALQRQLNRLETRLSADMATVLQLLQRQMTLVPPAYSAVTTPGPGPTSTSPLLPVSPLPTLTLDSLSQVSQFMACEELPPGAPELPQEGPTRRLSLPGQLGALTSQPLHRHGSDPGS
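Note: peak tail current of the secondary pulse compared with the same well before compound.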

Row | Compound | hERG current change (%, negative = inhibition) at 10uM [%]
1 | Cc1cccc2cc3c(N)c(C#N)sc3nc12 | 21.5
2 | O=C(Nc1ccccc1N1CCN(C(=O)c2ccccc2)CC1)c1ccc2c(c1)OCO2 | -60.7
3 | Cc1ccc2nc(SCC(=O)Nc3ccc4c(c3)OCCO4)[nH]c2c1 | 4.73
4 | CCN(CC)CCn1c2c(c(SCC(=O)Nc3cccc4ccccc34)nc1=O)CCCC2 | -63.8
5 | Cl.OCCNCc1c(OCc2ccc(Cl)cc2)ccc2ccccc12 | -77.4
6 | CC(=O)c1cccc(CN2CCC(n3nccc3NC(=O)CCc3ccccc3)CC2)c1 | -25.1
7 | CCCCN(C)C(=S)Nc1ccc(Oc2ccccc2)cc1 | -2.38
8 | CN(C(=O)c1cc2c(s1)-c1ccccc1S(=O)(=O)C2)c1ccccc1 | -0.0159
9 | CCOc1cc(/C=N/n2cnnc2)ccc1OS(=O)(=O)c1ccccc1 | -57.7
10 | O=C(NC1CCCN(CCc2ccccc2)C1)C1CCCC1 (centres unmarked) | -36.7
11 | Cc1cc(C(=O)Nc2ccc3ccccc3c2)oc1C | -68.1
12 | OCCSc1nc2ccccc2n1CCOc1ccccc1 | 4.02
13 | CCCN(CCC)CCCNC(=O)CN1C(=O)CSc2ccc(S(=O)(=O)N3CCOCC3)cc21 | 20.2
14 | CN(Cc1nc2ccccc2n1C)S(C)(=O)=O | -5.28
15 | CCc1c(C)nc2ncnn2c1N1CCCC(C(=O)NCCc2ccc(OC)cc2)C1 (centres unmarked) | -19.6
16 | CN1CCN(C(=O)CCN2C(=O)/C(=C/c3cccc(Br)c3)SC2=S)CC1 | 11.4
17 | O=C(Nc1cccc(Br)c1)c1cc(=O)c2ccccc2o1 | 19.4
18 | O=C(N/N=C/c1cccnc1)c1ccccc1Cl | 14.2
19 | CCCCCCn1c(N2CCC(C(N)=O)CC2)nc2c1c(=O)n(C)c(=O)n2C | -56.4

Row | Compound | hERG current change (%, negative = inhibition) at 10uM [%]
20 | COC(=O)C1=C(N)Oc2cc(C)n(CC3CCCO3)c(=O)c2C1c1ccc(Cl)cc1 (centres unmarked) | -8.41
21 | CCn1c(SCC(=O)Nc2cc(C)on2)nnc1-c1ccccc1 | -3.05
22 | COc1cccc(N2CCN(C3CC(=O)N(c4ccc(Cl)c(Cl)c4)C3=O)CC2)c1 (centres unmarked) | -0.0262
23 | Cc1cccn2cc(-c3ccc(F)cc3)nc12 | -14.1
24 | CCOc1ccc(S(=O)(=O)NCc2ccccc2)cc1C(N)=O | 18.9
25 | O=C(Nc1nccs1)c1cc2c(s1)-c1ccccc1OC2 | 16.2
26 | COC(=O)CN(c1cccc(C)c1)S(=O)(=O)c1ccccc1 | -14
27 | Cc1ccc(S(=O)(=O)N2CCCC2C(=O)Nc2cc(C)on2)cc1 (centres unmarked) | -1.05
28 | Cc1ccc(C(=O)c2cc([N+](=O)[O-])ccc2N2CCCCC2)cc1C | 6.24
29 | CCN(CCO)C(=O)C12CCC(C)(C(=O)C1)C2(C)C (centres unmarked) | -9.66
30 | CC(C)(C)c1cc(C(=O)NCCCn2ccnc2)cc(C(C)(C)C)c1.Cl | 13.1
31 | CC(Nc1nc(-c2ccccc2)nc2ccccc12)c1ccccc1 (centres unmarked) | 3.47
32 | Cc1ccc(NC(=S)N(CCN(C)C)C(C)c2ccco2)cc1C (centres unmarked) | -44.3
33 | CCOC(=O)C1(Cc2cccc(F)c2)CCN(CC2CC2)CC1 | -33.4
34 | COCOc1ccc(-c2oc3c(C/C=C(\C)CCC=C(C)C)ccc(O)c3c(=O)c2OCOC)c(OCOC)c1 | -9.2
35 | C/C(=N\NC(=O)CNC(=O)C1COc2ccccc2O1)c1ccc(Cl)cc1 (centres unmarked) | -17.6
36 | CC1(C(=O)NC2CCCCC2)CCC(=O)N1Cc1cccs1 (centres unmarked) | -0.227
37 | CCOC(=O)C1CCN(c2cc(C)nc3cc(-c4cccc(F)c4)nn23)CC1 | -5.74
38 | COc1ccc(C(=O)c2c3ccc(OC)cc3[n+]([O-])n2CCCC(N)=O)cc1 | -34.9

Row | Compound | hERG current change (%, negative = inhibition) at 10uM [%]
39 | CN(C)c1nc(-c2cccnc2)nc(-c2ccccc2)c1C#N | 10.3
40 | Cc1ccc(OCCn2c(=O)sc3ccccc32)cc1 | 4.98
41 | CCOc1ccc(S(=O)(=O)Nc2ccc(C(=O)NCc3ccncc3)cc2)cc1 | -22.2
42 | CC1(c2ccccc2Cl)NC(=O)N(CC(=O)N2CCN(S(=O)(=O)c3ccccc3)CC2)C1=O (centres unmarked) | 7.55
43 | CCOC(=O)C1CCCN(Cc2ccc(OCc3ccccc3)c(OC)c2)C1.O=C(O)C(=O)O (centres unmarked) | -62.2
44 | COc1ccccc1CNC(=O)CS(=O)Cc1nc(-c2ccc(OC)c(OC)c2)oc1C (centres unmarked) | -6.47
45 | CCOC(=O)CN1CCC(c2ccccc2)CC1 | -2.19
46 | Fc1ccc(CSc2nnc(-c3cnccn3)n2Cc2ccco2)cc1 | -52.2
47 | O=S(=O)(Cc1ccccc1)Nc1cccc(F)c1 | 15.2
48 | CC(C)=C1SC(N2CCN(c3cccc(C(F)(F)F)c3)CC2)=NC1=O | -2.7
49 | COc1ccc(OCC(=O)Nc2ccc3c(c2)nc(CN2CCCC2)n3C)cc1 | -26.9
50 | COc1ccc(/C=N/Nc2ccccn2)c(OC)c1OC | 3.27
51 | O=C(C[n+]1ccc2c(c1)nnn2-c1ccccc1)c1ccc(Cl)cc1.[Br-] | -69
52 | CCN1CCN(CCc2nc3cc(NC(=O)COc4ccc(Cl)cc4)ccc3n2C)CC1 | -67.6
53 | Cn1c(=O)n(C)c2cc([N+](=O)[O-])c(N3CCN(S(=O)(=O)c4ccccc4)CC3)cc21 | -8.67
54 | O=C(CSc1nnc(-c2cccnc2)n1-c1ccccc1)NCc1ccc2c(c1)OCO2 | -69
55 | O=C(/C=C/c1ccc(OCc2c(F)cccc2Cl)cc1)N1CCOCC1 | -30.1
56 | C=CCNCCCCOc1ccc(OCc2ccccc2)cc1.O=C(O)C(=O)O | -42.1
